This is part of a sample that, as a whole, favours compounds with a hit. Of some 79,000 tested, about 15% had one in any assay. Activity calls are given as the source filed them. Rule as the data show it: active = growth inhibition above about 70%; inactive = the rest.
Key:
[1] = NCI Yeast Anticancer Drug Screen. Data for the rad50 strain (AID 155);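 also: 0% = growth of vehicle-only cultures of the same strain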; settings: S. cerevisiae rad50 strain growth inhibition, stronger effect = higher value
In short: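 Vehicle-treated cultures provide the reference for the growth inhibition reported for compound-exposed, repair-deficient yeast.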

[2] = NCI Yeast Anticancer Drug Screen. Data for the mec2-1 strain (AID 157); settings: S. cerevisiae mec2-1 strain, stronger effect = higher value
In short: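 Compounds were applied to mec2-1 yeast cells. Their growth was then compared with that of vehicle-treated cultures to give growth inhibition.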

[3] = NCI Yeast Anticancer Drug Screen. Data for the sgs1 mgt1 strain (AID 161);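 also: 0% = growth of cultures given vehicle only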; settings: S. cerevisiae sgs1 mgt1 strain, stronger effect = higher value
In short: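 Percent growth inhibition was derived by comparing compound-exposed mutant yeast with vehicle-exposed cultures. The strain carries alterations in DNA damage repair.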

[4] = NCI Yeast Anticancer Drug Screen. Data for the cln2 rad14 strain (AID 165);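 also: 0% = growth equal to vehicle treated cultures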; settings: S. cerevisiae cln2 rad14 strain, stronger effect = higher value
In short: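 Strain: cln2 rad14 yeast, altered in cell cycle control and DNA damage repair. Read-out: growth inhibition vs vehicle.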

[5] = NCI Yeast Anticancer Drug Screen. Data for the bub3 strain (AID 167); settings: S. cerevisiae bub3 mutant strain, stronger effect = higher value
In short: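 Mutant yeast screening strain plus compound; vehicle-treated cultures serve as the 0% inhibition reference.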

[6] = NCI Yeast Anticancer Drug Screen. Data for the mlh1 rad18 strain (AID 175); settings: S. cerevisiae mlh1 rad18 strain growth inhibition, stronger effect = higher value
In short: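 A repair-deficient yeast strain is exposed to test compound, and growth is scored relative to vehicle-treated controls.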

[7] = at 5.0 µM (retest, dose inferred, filed as 0.5)
[8] = at 50.0 µM (retest, dose inferred, filed as 5.0)

Measured: growth inhibition

Cc1ccc(NC(=O)Oc2ccc(C(C)(C)C)cc2Br)cc1NC(=O)Oc1ccc(C(C)(C)C)cc1Br
inactive: [1]; [7] 8% | [1]; [8] 26% | [1]; at 50.0 µM 40.1% | [2]; [7] -4% | [2]; [8] 13% | [2]; at 50.0 µM 60% | [3]; [7] 3% | [3]; [8] 14% | [3]; at 50.0 µM 49.7% | [4]; [7] 2% | [4]; [8] 11% | [4]; at 50.0 µM 19.9% | [5]; [7] 0% | [5]; [8] 28% | [5]; at 50.0 µM 28.4% | [6]; [7] 4% | [6]; [8] 53%
active: [6]; at 50.0 µM 79.2%

Nc1ccc2c(SCC(=O)Nc3ccccc3-c3ccccc3NC(=O)CSc3c4ccccc4nc4cc(N)ccc34)c3ccccc3nc2c1
active: [1]; [8] 97% | [1]; at 50.0 µM 90% | [2]; [8] 98% | [2]; at 50.0 µM 92.5% | [3]; [8] 97% | [3]; at 50.0 µM 91.2% | [4]; [8] 97% | [4]; at 50.0 µM 78.8% | [5]; [8] 97% | [5]; at 50.0 µM 90.5% | [6]; [8] 96% | [6]; at 50.0 µM 87.5%
inactive: [1]; [7] 25% | [2]; [7] 24% | [3]; [7] 33% | [4]; [7] 17% | [5]; [7] 27% | [6]; [7] 11%

CC1(C)NNC(=S)NN1
inactive: [1]; [7] 2% | [1]; [8] 12% | [1]; at 50.0 µM 5.95% | [2]; [7] -3% | [2]; [8] 8% | [2]; at 50.0 µM 15.4% | [3]; [7] 4% | [3]; [8] 14% | [3]; at 50.0 µM 21.3% | [4]; [7] 12% | [4]; [8] 7% | [4]; at 50.0 µM 9.75% | [5]; [7] 23% | [5]; [8] 5% | [5]; at 50.0 µM 2.4% | [6]; [7] 20% | [6]; [8] 8% | [6]; at 50.0 µM 41.8%

O=C(O)c1cc(-c2ccc3c(c2)Nc2ccccc2S3)nc2ccc(F)cc12
active: [1]; [8] 98% | [1]; at 50.0 µM 99% | [2]; [8] 98% | [2]; at 50.0 µM 99.1% | [3]; [8] 99% | [3]; at 50.0 µM 98.8% | [4]; [8] 97% | [4]; at 50.0 µM 98.7% | [5]; [8] 97% | [5]; at 50.0 µM 98% | [6]; [8] 96% | [6]; at 50.0 µM 98.7%
inactive: [1]; [7] 16% | [2]; [7] -40% | [3]; [7] 12% | [4]; [7] 22% | [5]; [7] 33% | [6]; [7] 18%

COc1cccc(C2c3cc4c(cc3OC(N3CCCC3)C2c2ccccc2)OCO4)c1O (stereo not given)
active: [1]; [8] 98% | [2]; [8] 99% | [3]; [8] 95% | [4]; [8] 96% | [5]; [8] 95% | [6]; [8] 98%
inactive: [1]; [7] 24% | [1]; at 50.0 µM 8.35% | [2]; [7] 19% | [2]; at 50.0 µM 13% | [3]; [7] -2% | [3]; at 50.0 µM 29.4% | [4]; [7] -7% | [4]; at 50.0 µM 13.2% | [5]; [7] 6% | [5]; at 50.0 µM 26.4% | [6]; [7] 18% | [6]; at 50.0 µM 32.2%
